Measured values from PubChem BioAssay AID1159580 (chemical genetic matrix, 2015).
“And” between values parts separate entries of the source, which are not always exact repeats. Identical values can stand only once. Among all 5,500 compounds or so, about 2,000 (36%) were called active. About 18% were inconclusive and are not listed. Cut-off read from the data, not from the text of the source: active = normalized growth mostly below about 0.91 (no sharp cut-off); inconclusive = no clear call, values can overlap the other calls; inactive = mostly above about 0.92. The list shows a part of the results.

Experiment: chemical genetic growth profiling, strain panel (AID 1159580);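 note: tested at 20 µM; growth read once vehicle control cultures reached saturation at 30 °C; 1 = growth at the plate median or of vehicle wells; lower values mean less growth of the strain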
Details: S. cerevisiae deletion strains, growth OD

Measured: normalized growth

CCC[C@H](N[C@@H](C)C(=O)N1[C@H](C(=O)O)C[C@@H]2CCCC[C@@H]21)C(=O)OCC
inactive: locus YAL013W, strain DEP1, stronger effect = lower value 1.01 | locus YAL021C, strain ccr4, stronger effect = lower value 1.01 | locus YAL026C, strain drs2, stronger effect = lower value 1.01 | locus YAL030W, strain snc1, stronger effect = lower value 1.02 | locus YBL061C, strain skt5, stronger effect = lower value 1.01 | locus YBR009C, strain hhf1, stronger effect = lower value 1.01 | locus YBR021W, strain FUR4, stronger effect = lower value 1.03 | locus YBR023C, strain chs3, stronger effect = lower value 1.02 | locus YBR171W, strain sec66, stronger effect = lower value 1.02 | locus YBR229C, strain ROT2, stronger effect = lower value 1 | locus YBR231C, strain swc5, stronger effect = lower value 1.02 | locus YBR279W, strain paf1, stronger effect = lower value 1.01 | locus YCL011C, strain gbp2, stronger effect = lower value 1.01 | locus YCL016C, strain dcc1, stronger effect = lower value 1.01 | locus YCL029C, strain bik1, stronger effect = lower value 1.04 | locus YCL069W, strain vba3, stronger effect = lower value 1.02 | locus YCR088W, strain abp1, stronger effect = lower value 1.02 | locus YDL005C, strain med2, stronger effect = lower value 1.01 | locus YDL035C, strain GPR1, stronger effect = lower value 1.01 | locus YDL040C, strain nat1, stronger effect = lower value 1.01 | locus YDL074C, strain BRE1, stronger effect = lower value 1.02 | locus YDL101C, strain DUN1, stronger effect = lower value 1.01 | locus YDL134C, strain PPH21, stronger effect = lower value 1.01 | locus YDL185W, strain tfp1, stronger effect = lower value 1.02 | locus YDL192W, strain arf1, stronger effect = lower value 1.02 | locus YDR001C, strain nth1, stronger effect = lower value 1.01 | locus YDR069C, strain doa4, stronger effect = lower value 1.03 | locus YDR101C, strain arx1, stronger effect = lower value 1.01 | locus YDR137W, strain rgp1, stronger effect = lower value 0.99 | locus YDR150W, strain NUM1, stronger effect = lower value 1.02 | locus YDR159W, strain sac3, stronger effect = lower value 1.02 | locus YDR162C, strain NBP2, stronger effect = lower value 1.01 | locus YDR195W, strain ref2 1.04 | locus YDR297W, strain sur2, stronger effect = lower value 1.02 | locus YDR318W, strain mcm21, stronger effect = lower value 1.02 | locus YDR334W, strain swr1, stronger effect = lower value 1.01 | locus YDR335W, strain msn5, stronger effect = lower value 1.01 | locus YDR388W, stronger effect = lower value 1.03 | locus YDR392W, strain spt3, stronger effect = lower value 0.981 | locus YDR502C, strain sam2, stronger effect = lower value 1.01 | locus YEL003W, strain gim4, stronger effect = lower value 1.01 | locus YEL037C, strain rad23, stronger effect = lower value 1.02 | locus YEL061C, strain CIN8 (second series), stronger effect = lower value 1.01 | locus YEL061C, strain CIN8, stronger effect = lower value 1 | locus YER015W, strain faa2, stronger effect = lower value 1.01 | locus YER016W, strain bim1, stronger effect = lower value 1.02 | locus YER110C, stronger effect = lower value 1.02 | locus YER111C, strain swi4, stronger effect = lower value 1.02 | locus YER155C, strain BEM2 (second series), stronger effect = lower value 1.05 | locus YER155C, strain BEM2, stronger effect = lower value 1 | locus YER167W, strain BCK2, stronger effect = lower value 1.02 | locus YFR010W, strain ubp6, stronger effect = lower value 1.03 | locus YGL078C, strain dbp3, stronger effect = lower value 1.02 | locus YGL086W, strain mad1, stronger effect = lower value 1.02 | locus YGL167C, strain pmr1, stronger effect = lower value 1.02 | locus YGL173C, strain kem1, stronger effect = lower value 1.01 | locus YGL227W, strain vid30, stronger effect = lower value 1.02 | locus YGL240W, strain doc1, stronger effect = lower value 1.03 | locus YGL248W, strain PDE1, stronger effect = lower value 1.01 | locus YGL253W, strain hxk2, stronger effect = lower value 1.02 | locus YGR078C, strain PAC10, stronger effect = lower value 1.02 | locus YGR135W, strain pre9, stronger effect = lower value 1.01 | locus YGR229C, strain SMI1, stronger effect = lower value 1.02 | locus YGR252W, strain gcn5, stronger effect = lower value 1.01 | locus YHR013C, strain ard1, stronger effect = lower value 1.02 | locus YHR027C, strain rpn1, stronger effect = lower value 1.02 | locus YHR030C, strain SLT2, stronger effect = lower value 1.01 and 1 | locus YHR079C, strain IRE1 (second series), stronger effect = lower value 1.01 | locus YHR079C, strain IRE1, stronger effect = lower value 0.993 | locus YHR094C, strain hxt1, stronger effect = lower value 1.02 | locus YHR129C, strain ARP1, stronger effect = lower value 1.01 | locus YHR142W, strain chs7, stronger effect = lower value 1.03 | locus YHR200W, strain rpn10, stronger effect = lower value 1.03 | locus YIL066C, strain RNR3, stronger effect = lower value 1.02 | locus YIL073C, strain SPO22, stronger effect = lower value 1.03 | locus YIL125W, strain kgd1, stronger effect = lower value 1.02 | locus YIR030C, strain dcg1, stronger effect = lower value 1.01 | locus YJL092W, strain hpr5, stronger effect = lower value 1.01 | locus YJL095W, strain BCK1 (second series), stronger effect = lower value 1.02 | locus YJL095W, strain BCK1, stronger effect = lower value 1.01 and 1 | locus YJL115W, strain asf1, stronger effect = lower value 1.02 | locus YJL129C, strain trk1, stronger effect = lower value 1.01 | locus YJL134W, strain LCB3, stronger effect = lower value 1.02 | locus YJL154C, strain vps35, stronger effect = lower value 1.01 | locus YJL164C, strain tpk1, stronger effect = lower value 1.01 | locus YJL166W, strain qcr8, stronger effect = lower value 1.04 | locus YJL168C, strain set2, stronger effect = lower value 1.02 | locus YJL187C, strain SWE1 (second series), stronger effect = lower value 1.01 | locus YJL187C, strain SWE1, stronger effect = lower value 1.01 | locus YJR043C, strain POL32, stronger effect = lower value 1.01 | locus YJR066W, strain TOR1, stronger effect = lower value 0.96
